# From paper PMC7862700, “An all-to-all approach to the identification of sequence-specific readers for epigenetic DNA modifications on cytosine”
# Assays:
# Experiment in all cases: DAPPL (digital affinity profiling via proximity ligation, sequencing); 10 mM Tris-HCl pH 7.5, 50 mM NaCl, 1 mM DTT, 4% glycerol, room temperature, 30 min; GST-TFs on glutathione beads, 16-mer random dsDNA library, 0.1% formaldehyde crosslink after washing; high values mean tight binding
# FLI1 = target: T1, FLI1 (Homo sapiens, UniProt Q01543 1-452); details: protein: recombinant; tags: N-terminal GST; dsDNA, one strand shown
# T1 sequence: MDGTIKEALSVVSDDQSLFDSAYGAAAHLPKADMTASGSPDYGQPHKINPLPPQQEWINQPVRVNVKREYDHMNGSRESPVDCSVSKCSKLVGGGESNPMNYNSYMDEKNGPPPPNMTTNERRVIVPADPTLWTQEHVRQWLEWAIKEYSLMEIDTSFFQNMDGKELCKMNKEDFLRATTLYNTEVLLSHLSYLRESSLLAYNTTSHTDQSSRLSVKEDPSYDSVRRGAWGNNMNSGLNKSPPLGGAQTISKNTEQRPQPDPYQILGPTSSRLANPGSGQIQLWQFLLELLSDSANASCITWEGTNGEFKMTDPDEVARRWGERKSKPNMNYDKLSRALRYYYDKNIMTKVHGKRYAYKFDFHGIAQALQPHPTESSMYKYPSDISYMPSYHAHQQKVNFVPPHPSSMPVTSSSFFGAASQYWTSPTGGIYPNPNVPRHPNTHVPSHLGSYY
# How it was run: (§1)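 GST fusions of human transcription factors were expressed in yeast and captured with glutathione beads. Once given DNA barcodes and pooled alongside a tag-only sample, they were incubated for 30 min at room temperature with 200 nmole of a random double-stranded 16-mer DNA library in Tris/NaCl/DTT/glycerol buffer, then washed, crosslinked (0.1% formaldehyde), proximity-ligated, PCR-amplified and sequenced on an Illumina NextSeq500. The binding signal of each hexamer is its read frequency for a factor divided by its frequency for the tag-only sample.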
# ELK1 = target: T2, ELK1 (Homo sapiens, UniProt P19419 1-428); details: protein: recombinant; tags: N-terminal GST; dsDNA, one strand shown
# T2 sequence: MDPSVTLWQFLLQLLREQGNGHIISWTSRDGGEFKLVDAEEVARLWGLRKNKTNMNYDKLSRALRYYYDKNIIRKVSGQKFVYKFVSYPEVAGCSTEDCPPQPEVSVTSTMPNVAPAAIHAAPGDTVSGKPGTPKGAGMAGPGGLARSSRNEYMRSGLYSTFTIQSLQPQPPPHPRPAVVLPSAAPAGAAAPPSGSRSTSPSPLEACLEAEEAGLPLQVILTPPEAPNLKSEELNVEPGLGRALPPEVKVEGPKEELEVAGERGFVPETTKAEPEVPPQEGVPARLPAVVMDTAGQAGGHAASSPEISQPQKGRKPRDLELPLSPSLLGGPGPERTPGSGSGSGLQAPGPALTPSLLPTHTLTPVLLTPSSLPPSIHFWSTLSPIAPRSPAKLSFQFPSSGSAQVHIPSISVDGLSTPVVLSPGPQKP
# How it was run: as §1
# GABPA = target: T3, GABPA (Homo sapiens, UniProt Q06546 1-454); details: protein: recombinant; tags: N-terminal GST; dsDNA, one strand shown
# T3 sequence: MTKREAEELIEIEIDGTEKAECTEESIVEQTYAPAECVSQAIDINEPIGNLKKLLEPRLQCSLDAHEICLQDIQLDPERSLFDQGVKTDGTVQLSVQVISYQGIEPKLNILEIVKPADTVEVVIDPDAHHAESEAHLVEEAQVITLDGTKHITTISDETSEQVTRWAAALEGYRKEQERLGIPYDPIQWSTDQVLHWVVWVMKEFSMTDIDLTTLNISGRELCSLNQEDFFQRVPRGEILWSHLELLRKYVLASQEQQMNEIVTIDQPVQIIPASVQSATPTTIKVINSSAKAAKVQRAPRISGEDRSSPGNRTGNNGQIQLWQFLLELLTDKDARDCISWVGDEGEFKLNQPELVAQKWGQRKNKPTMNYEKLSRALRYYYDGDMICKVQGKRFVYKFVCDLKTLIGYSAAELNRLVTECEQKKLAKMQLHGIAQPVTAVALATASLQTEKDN
# How it was run: as §1
# ERG = target: T4, ERG (Homo sapiens, UniProt P11308 1-479); details: protein: recombinant; tags: N-terminal GST; dsDNA, one strand shown
# T4 sequence: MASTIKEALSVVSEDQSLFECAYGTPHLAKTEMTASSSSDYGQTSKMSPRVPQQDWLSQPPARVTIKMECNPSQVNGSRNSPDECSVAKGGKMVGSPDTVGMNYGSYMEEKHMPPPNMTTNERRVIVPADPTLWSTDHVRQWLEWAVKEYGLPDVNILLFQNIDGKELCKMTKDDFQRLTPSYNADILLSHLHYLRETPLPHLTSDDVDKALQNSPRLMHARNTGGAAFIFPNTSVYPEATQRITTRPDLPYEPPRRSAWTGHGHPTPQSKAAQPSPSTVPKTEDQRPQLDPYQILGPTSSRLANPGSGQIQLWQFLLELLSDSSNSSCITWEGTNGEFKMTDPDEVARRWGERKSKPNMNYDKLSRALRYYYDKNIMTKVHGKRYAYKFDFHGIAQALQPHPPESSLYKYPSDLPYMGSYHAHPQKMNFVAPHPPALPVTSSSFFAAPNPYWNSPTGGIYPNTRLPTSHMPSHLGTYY
# How it was run: as §1
# ELF1 = ELF1 (Homo sapiens, UniProt P32519 1-619); details: protein: recombinant; tags: N-terminal GST; dsDNA, one strand shown
# Chain of ELF1 (P32519 whole entry): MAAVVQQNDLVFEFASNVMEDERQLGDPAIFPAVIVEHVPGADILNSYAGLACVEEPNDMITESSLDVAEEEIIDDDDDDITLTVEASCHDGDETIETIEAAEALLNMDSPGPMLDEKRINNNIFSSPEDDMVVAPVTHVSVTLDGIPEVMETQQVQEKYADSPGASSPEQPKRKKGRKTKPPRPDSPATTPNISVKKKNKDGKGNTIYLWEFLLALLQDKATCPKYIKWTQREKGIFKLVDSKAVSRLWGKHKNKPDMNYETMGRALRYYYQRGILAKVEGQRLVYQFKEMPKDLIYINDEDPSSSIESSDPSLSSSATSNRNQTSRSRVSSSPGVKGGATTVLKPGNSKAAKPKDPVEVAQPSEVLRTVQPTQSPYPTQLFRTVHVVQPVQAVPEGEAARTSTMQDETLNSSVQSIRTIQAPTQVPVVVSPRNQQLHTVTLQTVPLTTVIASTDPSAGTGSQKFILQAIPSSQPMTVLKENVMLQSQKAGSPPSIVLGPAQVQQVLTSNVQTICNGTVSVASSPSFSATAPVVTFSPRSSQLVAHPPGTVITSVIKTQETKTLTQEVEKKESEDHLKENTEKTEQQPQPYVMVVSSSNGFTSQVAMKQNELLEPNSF
# How it was run: as §1
# EHF = target: T5, EHF (Homo sapiens, UniProt Q9NZC4 1-300); details: protein: recombinant; tags: N-terminal GST; dsDNA, one strand shown
# T5 sequence: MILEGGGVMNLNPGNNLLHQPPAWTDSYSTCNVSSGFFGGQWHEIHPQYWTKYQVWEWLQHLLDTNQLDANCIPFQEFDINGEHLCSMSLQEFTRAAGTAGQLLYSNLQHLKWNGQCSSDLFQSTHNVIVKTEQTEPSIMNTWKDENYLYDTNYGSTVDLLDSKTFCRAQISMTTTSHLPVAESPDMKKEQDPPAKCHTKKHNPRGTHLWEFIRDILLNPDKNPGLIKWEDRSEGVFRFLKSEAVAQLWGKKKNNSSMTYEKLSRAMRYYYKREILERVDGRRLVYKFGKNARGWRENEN
# How it was run: as §1
# SPI1 = SPI1 (Homo sapiens, UniProt P17947 1-270); details: protein: recombinant; tags: N-terminal GST; dsDNA, one strand shown
# How it was run: as §1
# SPIB = SPIB (Homo sapiens, UniProt Q01892 1-262); details: protein: recombinant; tags: N-terminal GST; dsDNA, one strand shown
# Chain of SPIB (Q01892 whole entry): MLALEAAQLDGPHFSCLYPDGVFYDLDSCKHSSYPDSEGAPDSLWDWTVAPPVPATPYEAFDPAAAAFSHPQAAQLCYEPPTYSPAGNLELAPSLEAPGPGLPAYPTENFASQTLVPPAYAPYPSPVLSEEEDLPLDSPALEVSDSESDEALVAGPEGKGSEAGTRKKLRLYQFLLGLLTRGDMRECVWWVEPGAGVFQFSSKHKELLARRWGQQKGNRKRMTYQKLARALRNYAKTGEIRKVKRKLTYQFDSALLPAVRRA
# How it was run: as §1
# ELK3 = target: T6, ELK3 (Homo sapiens, UniProt P41970 1-407); details: protein: recombinant; tags: N-terminal GST; dsDNA, one strand shown
# T6 sequence: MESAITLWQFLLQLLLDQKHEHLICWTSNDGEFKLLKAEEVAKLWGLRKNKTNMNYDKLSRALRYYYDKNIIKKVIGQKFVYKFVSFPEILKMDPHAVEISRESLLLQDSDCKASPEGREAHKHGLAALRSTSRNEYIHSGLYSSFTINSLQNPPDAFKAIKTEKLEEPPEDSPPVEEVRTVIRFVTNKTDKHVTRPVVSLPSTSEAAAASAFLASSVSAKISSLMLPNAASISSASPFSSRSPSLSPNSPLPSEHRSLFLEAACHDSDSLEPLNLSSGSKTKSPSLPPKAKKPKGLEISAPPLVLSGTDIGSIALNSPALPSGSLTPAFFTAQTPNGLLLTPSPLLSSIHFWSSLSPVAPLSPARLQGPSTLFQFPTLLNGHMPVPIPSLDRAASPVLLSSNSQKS
# How it was run: as §1
# FEV = target: T7, FEV (Homo sapiens, UniProt Q99581 1-238); details: protein: recombinant; tags: N-terminal GST; dsDNA, one strand shown
# T7 sequence: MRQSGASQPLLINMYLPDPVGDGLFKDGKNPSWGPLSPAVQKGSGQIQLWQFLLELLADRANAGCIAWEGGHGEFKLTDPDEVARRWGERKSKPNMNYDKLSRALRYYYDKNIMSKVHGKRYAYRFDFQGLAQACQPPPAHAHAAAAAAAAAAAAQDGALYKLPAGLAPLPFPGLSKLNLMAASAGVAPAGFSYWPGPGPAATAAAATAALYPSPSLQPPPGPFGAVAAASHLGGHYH
# How it was run: as §1
# ETV5 = ETV5 (Homo sapiens, UniProt P41161 1-510); details: protein: recombinant; tags: N-terminal GST; dsDNA, one strand shown
# Chain of ETV5 (P41161 whole entry): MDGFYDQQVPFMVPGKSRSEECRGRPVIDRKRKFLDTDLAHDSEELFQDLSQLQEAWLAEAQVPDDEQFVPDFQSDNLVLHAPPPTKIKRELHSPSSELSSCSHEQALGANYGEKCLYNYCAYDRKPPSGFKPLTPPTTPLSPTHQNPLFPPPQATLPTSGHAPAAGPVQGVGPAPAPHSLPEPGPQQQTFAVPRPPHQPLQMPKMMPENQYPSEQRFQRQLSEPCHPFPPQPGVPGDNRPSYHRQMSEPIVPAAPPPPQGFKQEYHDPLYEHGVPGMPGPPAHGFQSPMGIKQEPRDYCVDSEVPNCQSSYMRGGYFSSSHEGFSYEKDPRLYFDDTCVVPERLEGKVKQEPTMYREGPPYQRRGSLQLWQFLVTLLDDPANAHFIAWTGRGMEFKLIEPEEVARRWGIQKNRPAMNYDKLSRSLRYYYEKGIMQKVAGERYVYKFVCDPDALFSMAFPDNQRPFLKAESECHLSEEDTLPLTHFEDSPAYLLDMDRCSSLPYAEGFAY
# How it was run: as §1
# HSF1 = HSF1 (Homo sapiens, UniProt Q00613 1-529); details: protein: recombinant; tags: N-terminal GST; chain copies: 3; dsDNA, one strand shown
# Chain of HSF1 (Q00613 whole entry): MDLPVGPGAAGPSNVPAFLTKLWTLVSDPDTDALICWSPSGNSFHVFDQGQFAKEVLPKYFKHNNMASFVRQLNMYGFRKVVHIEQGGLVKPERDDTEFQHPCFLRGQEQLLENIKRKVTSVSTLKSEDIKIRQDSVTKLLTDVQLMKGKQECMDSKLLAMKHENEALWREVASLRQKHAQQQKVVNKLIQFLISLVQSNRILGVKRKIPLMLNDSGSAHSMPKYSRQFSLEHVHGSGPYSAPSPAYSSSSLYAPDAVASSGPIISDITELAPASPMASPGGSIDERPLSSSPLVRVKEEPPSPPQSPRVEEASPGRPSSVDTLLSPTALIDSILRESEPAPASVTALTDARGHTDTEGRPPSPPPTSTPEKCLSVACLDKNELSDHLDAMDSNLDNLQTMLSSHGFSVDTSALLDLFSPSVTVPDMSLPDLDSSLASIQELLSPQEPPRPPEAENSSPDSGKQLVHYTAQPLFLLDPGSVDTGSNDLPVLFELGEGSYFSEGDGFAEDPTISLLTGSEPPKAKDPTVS
# How it was run: as §1
# SPIC = target: T8, SPIC (Homo sapiens, UniProt Q8N5J4 1-248); details: protein: recombinant; tags: N-terminal GST; dsDNA, one strand shown
# T8 sequence: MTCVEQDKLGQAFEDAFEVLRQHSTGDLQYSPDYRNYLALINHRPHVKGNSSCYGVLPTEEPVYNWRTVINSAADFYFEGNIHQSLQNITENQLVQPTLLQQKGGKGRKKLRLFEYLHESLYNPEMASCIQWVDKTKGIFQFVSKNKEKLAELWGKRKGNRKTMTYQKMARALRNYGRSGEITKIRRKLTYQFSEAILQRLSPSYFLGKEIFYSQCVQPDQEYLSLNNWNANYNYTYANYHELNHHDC
# How it was run: as §1
# ELF4 = ELF4 (Homo sapiens, UniProt Q99607 1-663); details: protein: recombinant; tags: N-terminal GST; dsDNA, one strand shown
# Chain of ELF4 (Q99607 whole entry): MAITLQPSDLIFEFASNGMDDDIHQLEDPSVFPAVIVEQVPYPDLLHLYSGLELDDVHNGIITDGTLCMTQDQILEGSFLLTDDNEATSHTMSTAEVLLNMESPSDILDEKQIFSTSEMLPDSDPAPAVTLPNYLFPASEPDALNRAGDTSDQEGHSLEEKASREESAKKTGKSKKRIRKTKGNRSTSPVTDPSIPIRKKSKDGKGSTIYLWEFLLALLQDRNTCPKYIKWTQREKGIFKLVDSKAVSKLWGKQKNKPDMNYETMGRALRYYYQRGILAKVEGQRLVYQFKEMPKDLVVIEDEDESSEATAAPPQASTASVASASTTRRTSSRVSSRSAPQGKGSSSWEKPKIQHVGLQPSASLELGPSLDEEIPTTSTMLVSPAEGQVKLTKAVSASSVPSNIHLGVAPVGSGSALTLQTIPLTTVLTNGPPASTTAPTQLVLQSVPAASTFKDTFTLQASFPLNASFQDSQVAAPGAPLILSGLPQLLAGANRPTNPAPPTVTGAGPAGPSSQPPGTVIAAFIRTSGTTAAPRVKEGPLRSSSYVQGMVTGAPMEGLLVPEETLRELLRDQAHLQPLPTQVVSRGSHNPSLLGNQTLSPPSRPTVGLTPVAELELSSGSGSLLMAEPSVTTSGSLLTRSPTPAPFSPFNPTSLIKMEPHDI
# How it was run: as §1
# ELK4 = target: T9, ELK4 (Homo sapiens, UniProt P28324-2 1-405); details: protein: recombinant; tags: N-terminal GST; dsDNA, one strand shown
# T9 sequence: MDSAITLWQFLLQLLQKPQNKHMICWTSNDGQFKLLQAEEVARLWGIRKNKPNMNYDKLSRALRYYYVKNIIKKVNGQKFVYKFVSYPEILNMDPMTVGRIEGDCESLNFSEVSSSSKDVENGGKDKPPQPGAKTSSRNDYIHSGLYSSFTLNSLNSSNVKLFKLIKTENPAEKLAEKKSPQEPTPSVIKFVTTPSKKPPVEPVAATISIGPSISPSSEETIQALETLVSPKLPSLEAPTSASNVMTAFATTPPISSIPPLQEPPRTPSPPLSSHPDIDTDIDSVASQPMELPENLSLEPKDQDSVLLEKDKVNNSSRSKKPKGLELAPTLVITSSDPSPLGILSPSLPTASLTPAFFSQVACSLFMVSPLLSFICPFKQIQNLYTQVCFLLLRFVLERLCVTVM
# How it was run: as §1
# ETV2 = target: T10, ETV2 (Homo sapiens, UniProt O00321 1-342); details: protein: recombinant; tags: N-terminal GST; dsDNA, one strand shown
# T10 sequence: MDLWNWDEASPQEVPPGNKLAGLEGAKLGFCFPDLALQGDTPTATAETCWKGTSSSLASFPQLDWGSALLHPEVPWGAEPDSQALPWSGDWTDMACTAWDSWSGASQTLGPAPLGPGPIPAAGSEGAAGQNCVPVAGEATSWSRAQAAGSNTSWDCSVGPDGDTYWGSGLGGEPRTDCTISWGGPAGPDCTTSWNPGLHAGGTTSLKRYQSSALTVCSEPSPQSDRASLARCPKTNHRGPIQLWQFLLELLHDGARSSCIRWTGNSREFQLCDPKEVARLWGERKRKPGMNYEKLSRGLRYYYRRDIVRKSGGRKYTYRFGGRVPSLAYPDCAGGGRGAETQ
# How it was run: as §1
# ELF3 = target: T11, ELF3 (Homo sapiens, UniProt P78545 1-371); details: protein: recombinant; tags: N-terminal GST; dsDNA, one strand shown
# T11 sequence: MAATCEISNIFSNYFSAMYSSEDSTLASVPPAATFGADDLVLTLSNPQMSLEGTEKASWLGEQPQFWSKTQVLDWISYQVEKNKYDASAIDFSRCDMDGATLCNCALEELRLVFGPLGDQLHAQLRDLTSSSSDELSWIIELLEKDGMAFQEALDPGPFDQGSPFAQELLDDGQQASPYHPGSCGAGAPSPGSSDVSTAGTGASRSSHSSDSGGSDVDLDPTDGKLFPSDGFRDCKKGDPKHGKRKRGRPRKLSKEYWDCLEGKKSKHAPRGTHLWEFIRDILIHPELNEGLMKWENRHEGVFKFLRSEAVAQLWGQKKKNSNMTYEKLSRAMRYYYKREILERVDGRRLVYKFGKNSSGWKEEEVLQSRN
# How it was run: as §1
# CRX = CRX (Homo sapiens, UniProt O43186 1-299); details: protein: recombinant; tags: N-terminal GST; dsDNA, one strand shown
# Chain of CRX (O43186 whole entry): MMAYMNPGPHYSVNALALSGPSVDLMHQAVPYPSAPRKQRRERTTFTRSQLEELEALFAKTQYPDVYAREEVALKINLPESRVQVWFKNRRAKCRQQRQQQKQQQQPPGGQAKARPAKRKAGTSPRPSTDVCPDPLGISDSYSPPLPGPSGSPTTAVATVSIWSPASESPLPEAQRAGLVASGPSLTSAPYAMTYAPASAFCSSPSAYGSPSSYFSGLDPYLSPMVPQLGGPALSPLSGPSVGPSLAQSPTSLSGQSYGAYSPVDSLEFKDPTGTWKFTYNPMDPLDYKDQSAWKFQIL
# How it was run: as §1
# ETV1 = ETV1 (Homo sapiens, UniProt P50549 1-477); details: protein: recombinant; tags: N-terminal GST; dsDNA, one strand shown
# Chain of ETV1 (P50549 whole entry): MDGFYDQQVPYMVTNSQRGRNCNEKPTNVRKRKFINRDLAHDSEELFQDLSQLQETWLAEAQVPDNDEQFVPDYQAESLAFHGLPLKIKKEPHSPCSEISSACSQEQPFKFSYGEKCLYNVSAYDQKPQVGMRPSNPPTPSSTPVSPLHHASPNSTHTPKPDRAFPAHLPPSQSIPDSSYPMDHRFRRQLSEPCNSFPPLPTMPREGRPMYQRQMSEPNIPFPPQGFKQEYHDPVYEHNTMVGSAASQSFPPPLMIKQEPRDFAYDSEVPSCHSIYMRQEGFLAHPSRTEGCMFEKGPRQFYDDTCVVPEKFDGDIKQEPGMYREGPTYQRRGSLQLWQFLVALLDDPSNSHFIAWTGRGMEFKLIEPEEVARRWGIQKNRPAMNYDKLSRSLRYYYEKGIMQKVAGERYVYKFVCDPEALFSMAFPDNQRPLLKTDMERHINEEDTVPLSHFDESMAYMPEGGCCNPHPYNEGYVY
# How it was run: as §1
sequence,measurement,setting,value
TCGTTC,binding signal,FLI1,"1.17 fold enrichment (6-mer frequency, TF over GST control)"
same,binding signal,ELK1,"1.15 fold enrichment (6-mer frequency, TF over GST control)"
same,binding signal,GABPA,"1.33 fold enrichment (6-mer frequency, TF over GST control)"
same,binding signal,ERG,"1.27 fold enrichment (6-mer frequency, TF over GST control)"
same,binding signal,ELF1,"1.15 fold enrichment (6-mer frequency, TF over GST control)"
same,binding signal,EHF,"1.23 fold enrichment (6-mer frequency, TF over GST control)"
same,binding signal,SPI1,"1.17 fold enrichment (6-mer frequency, TF over GST control)"
same,binding signal,SPIB,"1.23 fold enrichment (6-mer frequency, TF over GST control)"
same,binding signal,ELK3,"1.23 fold enrichment (6-mer frequency, TF over GST control)"
same,binding signal,FEV,"1.23 fold enrichment (6-mer frequency, TF over GST control)"
same,binding signal,ETV5,"1.29 fold enrichment (6-mer frequency, TF over GST control)"
same,binding signal,HSF1,"1.39 fold enrichment (6-mer frequency, TF over GST control)"
same,binding signal,SPIC,"1.23 fold enrichment (6-mer frequency, TF over GST control)"
same,binding signal,ELF4,"1.31 fold enrichment (6-mer frequency, TF over GST control)"
same,binding signal,ELK4,"1.39 fold enrichment (6-mer frequency, TF over GST control)"
same,binding signal,ETV2,"1.37 fold enrichment (6-mer frequency, TF over GST control)"
same,binding signal,ELF3,"1.15 fold enrichment (6-mer frequency, TF over GST control)"
same,binding signal,CRX,"1.04 fold enrichment (6-mer frequency, TF over GST control)"
same,binding signal,ETV1,"1.2 fold enrichment (6-mer frequency, TF over GST control)"
